Structures are written as SMILES. Compounds without any hit were thinned out: in the full panel of roughly 83,000, 20% have a hit.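 Interpretation: 100, growth as untreated; towards 0, rising growth inhibition; 0, no net growth; 0 to -100, cell death. Compounds scoring below 10 were considered active.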 Values without a mark were called inactive. Activity calls are given as the source filed them.

Common to all, as to assay: NCI-60 one-dose screen, 48 h (100 = growth as untreated, 0 = no growth, -100 = all killed)
Common to all, as to details: 10 µM unless noted

The test system of test [1] is SR leukemia.
The test system of test [2] is RPMI-8226 leukemia.
Test [3] relates to OVCAR-8 ovarian.
Test [4] has as its system OVCAR-5 ovarian.
In test [5] the test system is OVCAR-4 ovarian.
In test [6] the test system is SK-OV-3 ovarian.
Test [7] concerns OVCAR-3 ovarian.
Test [8] has as its system HS 578T breast.
In test [9] the test system is NCI/ADR-RES ovarian.
In test [10] the test system is T-47D breast.
Test [11] deals with BT-549 breast.
The subject of test [12] is MDA-MB-435 melanoma.
Test [13] concerns SW-620 colon.
In test [14] the test system is MCF7 breast.
The test system of test [15] is HCT-116 colon.
Test [16] relates to HCC-2998 colon.
The subject of test [17] is KM12 colon.
Test [18] has as its system IGROV1 ovarian.

As for `Cc1c2cnccc2c(C)c2c1c1cc(C3OCCCO3)ccc1n2C`, the growth in test [1] is 4.22% (active); in test [2], -21.6% (active); in test [3], 6.68% (active); in test [4], -3.71% (active); in [5], -2.47% (active); in [6], -6.97% (active). Besides, the growth in [7] is 0.203% (active); in [8], -3.27% (active); in test [9] it was -9.92% (active); in test [10], -4.56% (active); in test [11], -37% (active); in [12], -28.1% (active). Moreover, the growth was 4.71% (active) in test [13]; 0.909% (active) in test [14]; 1.45% (active) in test [15]; -15.1% (active) in [16]; 5.75% (active) in [17].

Regarding `COCCCOc1cc(C[C@@H](C[C@H](N)[C@@H](O)C[C@H](C(=O)NCC(C)(C)C(N)=O)C(C)C)C(C)C)ccc1OC`, the growth is 103% in test [1]; 111% in [2]; 105% in test [3]; 110% in [4]; 101% in [5]; 113% in [6]. The growth is 116% in test [7]; 71.3% in test [8]; 103% in test [9]; 107% in test [10]; 110% in test [11]; 98.9% in test [12]. In addition, the growth in [13] was 105%; in test [14], 95.1%; in test [15] it was 101%; in [16] it was 102%; in [17] it was 109%.

As for `COc1ccc(-c2nnc(SCC(=O)Nc3ccc(/C(C)=N\O)cc3)n2-c2ccccc2)cc1OC`, the growth is 95.4% in [1]; 91.6% in test [2]; 42.7% in [3]; 97% in test [4]; 103% in test [5]; 4.74% (active) in test [6]. For the same compound, the growth in test [7] was 82%; in test [8] it was 42.8%; in test [9] it was 90.6%; in [10], 68%; in test [11] it was 65.2%; in test [12], 104%. For the same compound, the growth was 115% in [13]; 69.2% in test [14]; 69.2% in [15]; 94% in [16]; 106% in test [17].

`O=C(CN1CCN(c2cc3c(cc2F)c(=O)c(C(=O)O)cn3C2CC2)CC1)N/N=C/c1ccncc1`: the growth in test [1] was 107%; in test [2], 93.2%; in [3] it was 97.5%; in test [4], 98.2%; in test [5], 98.9%; in test [6] it was 102%. For the same compound, the growth in test [18] was 108%; in test [8] it was 101%; in [9] it was 107%; in test [10], 96.8%; in test [11], 95.7%; in test [12], 97.5%. Also, the growth is 97.4% in [13]; 92.4% in test [14]; 104% in test [15]; 110% in test [16]; 101% in [17].

Take `COc1ccc(/C(C)=C(\c2ccc(Cl)cc2)c2ccc(OCCN3CCCC3)cc2)cc1`: the growth in test [1] was -21.6% (active); in test [2], -20.3% (active); in [3], 51.6%; in test [4], 64.7%; in test [5] it was 63.5%; in [6], 82.9%. Further, the growth in test [18] was 48.9%; in [8], 51.5%; in test [9], 70.6%; in test [10], 45.9%; in test [11] it was 57.9%; in [12], 39.2%. Moreover, the growth in test [13] was 25.1%; in test [14], 13%; in test [15], 23.6%; in test [16], 87%; in test [17], 24.5%.

On to `CCN1C(=O)N(CC)C2C1NN=C1SCC(=O)N12` (configuration not stated), for which the growth in [1] is 95.7%; in [2], 80.6%; in [3], 66.3%; in [4], 95.8%; in test [5], 32.6%; in test [6], 105%. Also, the growth is 27.2% in test [18]; 98.4% in [8]; 84.6% in test [9]; 31.9% in test [10]; 102% in test [11]; 73.7% in test [13]. Besides, the growth in test [14] was 18%; in test [15], 9.44% (active); in test [16] it was 105%; in test [17] it was 105%.

On to `Cc1ccc2nc(Cl)c(Cn3nnnc3SCc3ccccc3)cc2c1`, for which the growth was 80% in test [1]; 93.1% in [2]; 97.3% in [3]; 94.3% in test [4]; 86.9% in test [5]; 97.7% in test [6]. Also, the growth in [7] was 105%; in test [8], 83.1%; in test [9], 86.1%; in [10] it was 84.6%; in test [11], 92.3%; in test [12] it was 103%. In addition, the growth in [13] was 96.1%; in [14], 87.9%; in test [15], 89.5%; in test [16], 111%; in test [17], 101%.

For the compound `N=C(N)SCc1cccc2c(CSC(=N)N)cccc12`, the growth is 92.9% in test [1]; 107% in test [2]; 102% in test [3]; 92.4% in test [4]; 116% in test [5]; 113% in test [6]. In addition, the growth was 99.2% in test [18]; 100% in test [8]; 105% in test [9]; 96.2% in test [10]; 107% in test [11]; 107% in test [12]. For the same compound, the growth in [13] is 103%; in test [14] it was 98.2%; in test [15], 101%; in [16], 104%; in test [17] it was 94.5%.

For `CCCCCCC(CCCC)COC(=O)c1ccc(Cl)cc1` (configuration not stated), the growth is 99.1% in test [1]; 108% in test [2]; 109% in test [3]; 115% in test [4]; 99.4% in [5]; 107% in test [6]. In addition, the growth is 114% in [7]; 109% in test [8]; 115% in test [9]; 103% in test [10]; 107% in test [11]; 107% in [12]. The growth in test [13] was 109%; in [14], 101%; in [15] it was 104%; in [16] it was 121%; in test [17] it was 108%.
